Molecular target: FAM194A
Assay: pooled miR-30 sensor sort-seq; sequence = guide strand
Conditions: shRNA
Further: reference of the scale not given here.

Sequence	sensor-assay potency score (higher = more potent)
TTCTCTAAGAGCTCATTCCTGA	-0.231
TAGAAATCTTGTCTTGTTCTAA	0.351
TTTAGTTTCGACTCTTCTGGAT	0.0335
TTGTCTTGTTCTAAGATGCGGA	-0.227
TAGAATATTTGTGTTGTCCCAT	0.0372
TTAAGCGCTTTGAATCATCTTC	-0.166

Molecular target: FAM203A
Assay: as above
Conditions: shRNA

Sequence	sensor-assay potency score (higher = more potent)
AGGTCCAAGCAACCACTCGTGA	-1.79
TAGCCGGGCGTGCACAGCGCGC	-1.89
TCTTGCGGATGTCTGCATCAGG	-1.13
TTCAACAAGCATCTTGCGGATG	-0.806
TGCATCAGGTTCTCGCTGCTTG	-0.383
ATGGCTTCAACAAGCATCTTGC	-0.247
TGATGTCGGTGCTCGAAGCAGC	-0.572
TGGACCACGCACCTGTCGGGGT	-1.1
TCCAACTGCTCCTGCTCCCTGC	-0.834
TTGCAGTGGTTTTCTGTCCAGT	-0.715
TGCAAGTCGACAGGCAGCCGTT	-1.26

Molecular target: FAM22D
Assay: as above
Conditions: shRNA

Sequence	sensor-assay potency score (higher = more potent)
TTGGTCTCTGCTCGCCGGTGGG	-1.33
TTCGGTGTCAGGACTCTGGGGA	0.265
TGAGGAAGCACGAAAGCGCTTC	-0.41
TTCTCATAGACACTCCTGGGGT	-0.655
TACTCCTGCACCACTTCTGGGG	-0.442
TAAGACCAAGGTCTGCGCCTGA	-0.117
TTAGACAGCACCAGAGGGCCGC	-0.28
TAAGACCCAGAGAGTGACCTGG	-0.135
AATTCTTCCAGGAATTGGGGAT	-0.511
TTGAAAGTAAACAGGTTCCTGG	-0.42
ATGAATGACGGCCTCCACCTTG	-1.02
TCTCATAGACACTCCTGGGGTT	0.0703
TTTGAAAGTAAACAGGTTCCTG	-0.0805
AAGTTAGACAGCACCAGAGGGC	-0.454
TGGTCTCTGCTGGTCTCTGGGG	-1.54
TTCCACAATGAGAAAAGCCAAG	-1.63
TTGGTGACGAAGTCTTTCTGGG	-0.0512
TGTTCTGTCACCAGAGGTGTGC	-0.395

Molecular target: FAM22F
Assay: as above
Conditions: shRNA

Sequence	sensor-assay potency score (higher = more potent)
TTTCTGAGCAGATGGAGACTGA	-0.731
AAGGACTTGAGTCCAACCTGGC	-0.389
TTGACAGGAGACTCTCCAGGGA	-0.14
TTCTTGGACTTGCTGGCAGGAG	-0.948
AAGCACAGCAGGGTCTTCGGAC	-0.95
